PubChem BioAssay (NCI)
The panel holds about 83,000 compounds, 20% with a hit somewhere; the sample as a whole holds those more often.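 Step 1: grow cells in 96-well plates. Step 2: add test compound at a single concentration. Step 3: incubate 48 h. Step 4: record percent growth.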 Calls of active or inactive are those of the source.

system: HCT-15 colon; assay: NCI-60 one-dose screen, 48 h (100 = growth as untreated, 0 = no growth, -100 = all killed); settings: 10 µM unless noted
Description: Growth inhibition of the HCT-15 human tumor cell line is measured as a screen for anti-cancer activity. Cells are grown in 96 well plates and exposed to the test compound for 48 hours. Compounds are tested at a single concentration, which is 10^-5 M for most compounds. The reported endpoint is percent growth (GI% or GIPRCNT), where numbers from 0 - 100% represent growth inhibition, and numbers from -100% - 0 represent cell death. For example, a value of 40 represents 60% growth inhibition. A value of 0 means no net growth occurred over the course of the experiment. A value of -40 indicates 40% of cells at the beginning of the experiment died by the end of the experiment. A value of -100 means all cells are dead at the end of the experiment.
NCI-60 Human Tumor Cell Lines Screen was performed using the standard one-dose NCI protocol, which is described in more detail at https://dtp.cancer.gov/discovery_development/nci-60/default.htm.
Compounds with GIPRCNT values below 10 were considered active. Activity score was based on GIPRCNT using the following formula: […]
Score is 0 for GIPRCNT values of 100 or above, 50 for GIPRCNT values of 0, and 100 for GIPRCNT values of -100.

| Compound | growth |
| --- | --- |
| COc1cc(-c2nc3ccccc3o2)cc(CN2CCN(c3ccccc3)CC2)c1O | 43.6% (inactive) |
| CCC(=O)Nc1nnc(Cc2ccc(OC)c(OC)c2)s1 | 31.7% (inactive) |
| O=C1C(Cl)=C(NCCCN2CCOCC2)C(=O)c2ccccc21 | 79.5% (inactive) |
| NC(=O)c1cc(I)ccc1NC(=O)COc1ccc(Cl)cc1Cl | 62.8% (inactive) |
| Clc1ccc(C2=Nc3cccc4cccc(c34)N2)cc1Cl | 70.2% (inactive) |
| O=C1/C(=C/c2ccc(F)cc2)CN(Cc2cn(CCNc3ccnc4cc(Cl)ccc34)nn2)C/C1=C\c1ccc(F)cc1 | -60.5% (active) |
| Cc1nc2cc(Nc3nc(Cl)nc(Nc4ccc(F)cc4)n3)ccc2n1Cc1ccccc1 | 72.1% (inactive) |
| Cc1ccc(C)c2c1sc1nc3nc4sc5ccccc5n4c(=N)c3c(=O)n12 | 102% (inactive) |
| COc1ccc2c(c1)c(=O)oc1c(C)c(OCC(C)=O)ccc12 | 86.7% (inactive) |
| COc1ccc(/C=N/OCC(O)CNCc2ccccc2)cc1OC1CCCC1 (stereo not given) | 102% (inactive) |
| COc1cc(C(F)(F)F)ccc1-c1cc(-c2ccc(F)cc2)n[nH]1 | 73.3% (inactive) |
| O=C(N/N=C/c1ccc(OC(F)F)c(OC2CCCC2)c1)c1cnn2c1NC(c1ccccc1)C2 (stereo not given) | 51.1% (inactive) |
| COc1ccc(/C=N/OCC(O)CN2CCC(O)CC2)cc1OC1CCCC1 (stereo not given) | 109% (inactive) |
| COc1cc(C2CC(=O)Nc3c2ccc2ccccc32)cc(Br)c1OC (stereo not given) | 27.9% (inactive) |
| Cc1ccc2nc(NC(=O)CSC(=S)N3CCN(Cc4ccccc4)CC3)sc2c1 | -37% (active) |
| Cc1ccc(S(=O)(=O)N2C/C(=C\c3cc(F)cc(F)c3)C(=O)/C(=C/c3cc(F)cc(F)c3)C2)cc1 | -31.6% (active) |
| COc1ccc(/C=C2\CN(Cc3cn(CCCNc4ccnc5cc(Cl)ccc45)nn3)C/C(=C\c3ccc(OC)c(OC)c3)C2=O)cc1OC | 9.96% (active) |
| Cc1nc(NN)c([N+](=O)[O-])c(NN)n1 | 105% (inactive) |
| Cc1ccc2c(c1)c(Sc1ccc(C(=O)NO)cc1)c1n2CN(C)CC1 | 58.7% (inactive) |
| COc1ncnc2c1ncn2C/C(Br)=C(\Br)CCl | 31.6% (inactive) |

| Compound | growth |
| --- | --- |
| Cc1nn(CC(=O)O)c2c1C(=O)CC(C)(C)C2 | 102% (inactive) |
| Cc1ccc(N=c2nc3sc4c(C)ccc(C)c4n3c(N)c2C#N)cc1 | 104% (inactive) |
| COc1ccc(-c2cc(=O)oc3c4c(ccc23)OCN(Cc2ccc(F)cc2)C4)cc1 | 64.3% (inactive) |
| Clc1nc(-c2ccccn2)nc2sc3c(c12)CCCCCC3 | 84.2% (inactive) |
| O=[N+]([O-])c1ccc(O)c2ncccc12 | 31.5% (inactive) |
| C=CC(=O)N1CC2(CCC(n3nc(-c4ccc(Oc5ccccc5)cc4)c4c(N)ncnc43)CC2)C1 | -60.5% (active) |
| COc1cc2cc(Oc3ccc(NC(=O)Nc4cccc(C(F)(F)F)c4)cc3)c(C)nc2cc1OCCN1CCCCC1 | -81.9% (active) |
| Nc1nc(N)c(C=Nc2ccc(Br)cc2)c(Nc2ccc(Br)cc2)n1 | 88.5% (inactive) |
| COc1ccc(CSc2nc3cc(OC)c(OC)cc3c(=O)n2-c2ccc(Cl)cc2)cc1 | 98.6% (inactive) |
| C=CC[P+](c1ccccc1)(c1ccccc1)c1ccccc1 | 98.1% (inactive) |
| CN1CCc2cccc3c2C1Cc1ccc(O)c(O)c1-3 (stereo not given) | 70.7% (inactive) |
| O=C(COc1ccc(/C=C2\CSc3ccccc3C2=O)cc1)c1ccc(Cl)cc1 | 108% (inactive) |
| O=C(O)C[C@H](O)C[C@H](O)/C=C/c1c(C2CC2)nc2ccccc2c1-c1ccc(F)cc1 | 46.5% (inactive) |
| OB(O)c1ccccc1 | 102% (inactive) |
| COc1ccc(-n2ncc3c4nc(OC)c(S(=O)(=O)c5ccccc5)cc4ccc32)cc1 | 77.6% (inactive) |
| CCOC(=O)C(CC(c1ccccc1)N1CCCCC1)[N+](=O)[O-] (stereo not given) | 74.9% (inactive) |
| O=c1nc(NO)[nH]c(=O)n1Cc1ccc(F)cc1 | 107% (inactive) |
| CC(=O)Nc1ccccc1-c1n[nH]c(=O)[nH]c1=O | 102% (inactive) |
| CN(C)C(=S)SCN1C(=O)c2ccc([N+](=O)[O-])cc2S1(=O)=O | 95.2% (inactive) |
| O=C1Nc2ccc(Cl)cc2/C1=N/N=C(c1ccccc1)c1ccccc1 | 87.2% (inactive) |
